Source: PubChem BioAssay
Most compounds without a hit are left out; they make up all but 1.6% or so of the library.
LYP inh 2: PTPN22 phosphatase inhibitors, primary screen, biochemical, DiFMUP fluorescence, 2 µM | AID 640, 2007 | recombinant LYP catalytic domain | inhibition, % at 2 µM | Tyrosine-protein phosphatase non-receptor type 22 (Homo sapiens), Q9Y2R2 | 96,000 tested, 0.21% active;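 active means inhibition at 2 µM at or above a set limit, the screen mean plus 3 SD, cut at about 24% in these data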;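 further: 0% = DMSO with enzyme and 100% = enzyme fully blocked by orthovanadate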
Target sequence (Q9Y2R2 whole entry, looked up, the tested form may be a part): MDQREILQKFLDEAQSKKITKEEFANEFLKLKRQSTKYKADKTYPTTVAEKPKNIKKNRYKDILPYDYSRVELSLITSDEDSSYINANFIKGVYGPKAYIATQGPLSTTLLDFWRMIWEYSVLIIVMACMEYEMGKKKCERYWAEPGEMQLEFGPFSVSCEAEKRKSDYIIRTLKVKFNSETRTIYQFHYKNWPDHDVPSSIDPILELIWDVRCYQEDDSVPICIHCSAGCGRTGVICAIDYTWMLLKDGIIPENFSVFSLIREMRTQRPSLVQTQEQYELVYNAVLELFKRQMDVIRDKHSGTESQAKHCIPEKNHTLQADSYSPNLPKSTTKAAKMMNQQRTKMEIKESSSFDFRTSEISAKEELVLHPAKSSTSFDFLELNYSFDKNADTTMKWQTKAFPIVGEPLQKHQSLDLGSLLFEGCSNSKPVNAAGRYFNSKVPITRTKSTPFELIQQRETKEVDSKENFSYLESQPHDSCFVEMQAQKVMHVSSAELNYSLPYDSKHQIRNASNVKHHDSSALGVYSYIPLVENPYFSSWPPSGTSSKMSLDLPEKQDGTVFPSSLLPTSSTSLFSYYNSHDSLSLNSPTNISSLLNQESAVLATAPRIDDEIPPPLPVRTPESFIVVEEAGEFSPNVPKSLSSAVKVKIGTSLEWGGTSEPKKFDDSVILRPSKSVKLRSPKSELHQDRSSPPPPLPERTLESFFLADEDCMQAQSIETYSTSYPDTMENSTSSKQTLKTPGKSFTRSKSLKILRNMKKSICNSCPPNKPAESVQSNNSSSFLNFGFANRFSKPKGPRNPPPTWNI
EphB4 antag: EphB4-ephrin-B2 interaction antagonists, primary screen, biochemical, TNYL-RAW peptide probe, fluorescence polarization; Ephrin type-B receptor 4 (Homo sapiens), P54760; EphB4 LBD / TNYL-RAW-Alexa532 peptide; inhibition, % at 7 µM; 97,000 tested, 0.15% active; AID 720, 2007;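 active means inhibition above the screen-wide mean inhibition plus 3 SD, cut at about 15% in these data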;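 further: 0% = DMSO wells and 100% = excess unlabeled TNYL-RAW peptide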
LYP act: LYP phosphatase activators, primary screen, biochemical, DiFMUP fluorescence, 2 µM | Tyrosine-protein phosphatase non-receptor type 22 (Homo sapiens), Q9Y2R2 | recombinant LYP; 0 = plate median, 100 = signal doubled | 96,000 tested, 0.11% active | activation, % at 2 µM;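 active means activation at 2 µM above a set limit, the mean plus 5 SD, cut at about 37% in these data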
PLAP act: PLAP enzyme activators, biochemical, luminescence, HTS; AID 696, 2007; activation fold at 20 µM; 96,000 tested, 1.2% active; purified PLAP enzyme, luminescent substrate read-out; active compounds read high; Alkaline phosphatase, placental type (Homo sapiens), P05187; in the data active means activation fold above about 2
sEH activator: soluble epoxide hydrolase activators, primary screen, biochemical, human sEH; Bifunctional epoxide hydrolase 2 (Homo sapiens), P34913; purified human sEH enzymatic activity, activator screen; activation, % at 2 µM; 91,000 tested, 0.04% active; in the data active means activation above about 37%
sEH inh: soluble epoxide hydrolase inhibitors, primary screen, biochemical, human sEH | Bifunctional epoxide hydrolase 2 (Homo sapiens), P34913 | recombinant human sEH enzymatic activity assay | inhibition, % at 2 µM | 91,000 tested, 0.34% active | AID 707, 2007; in the data active means inhibition above about 80%
* marks the source's active call; other numbers are inactive results; nt = no result shown; [ ] = another dose, or the depositor's remark.

SMILES | LYP inh 2 | EphB4 antag | LYP act | PLAP act | sEH activator | sEH inh
COc1ccc(C(=O)c2sc3nc(-c4ccccc4)ccc3c2N)cc1OC | 25* | -3 | -23 | 1 | 11 | -10
Cc1cc(C)n(-c2nc3c(c(=O)[nH]c(=O)n3C)n2C(C)C)n1 | -2 | 7 | 0 | 0.9 | -2 | 3
CCOC(=O)c1[nH]nc(-c2c(O)cc(C)cc2O)c1-c1csc(C)n1 | -16 | -5 | 12 | 2.1* | 10 | -8
Cc1nn(C(=O)c2cc3sccc3[nH]2)c(C)c1C | 4 | 3 | -8 | 0.9 | -3 | 1
Cc1cc(C)c(NC(=O)c2ccc(CN3CCc4ccccc4C3)cc2)c(C)c1 | 6 | 3 | -10 | 2.3* | 8 | -7
Cn1c(=O)c(NCCO)c2c3c(cccc31)C(=O)c1ccccc1-2 | -9 | 31*[fluorescence artefact?] | 4 | 0.9 | 4 | -6
COc1ccc(CCNC(=O)CCCn2c(SCC#N)nc3ccccc3c2=O)cc1OC | -9 | 2 | 7 | 1 | -21 | 22
Cc1cc(Cl)ccc1OC(C)C(=O)N1CCCN(C(=O)C(C)Oc2ccc(Cl)cc2C)CC1 (stereo unspecified) | 3 | 3 | -1 | 1.4 | 8 | -6
O=C(N/N=C/c1cccs1)c1cc(-c2ccc3ccccc3c2)n[nH]1 | 13 | 2 | -8 | 1.4 | 7 | -4
CC1CCCC(NC(=O)Cc2ccc(Br)cc2)C1C (stereo unspecified) | 11 | 6 | -10 | nt | -52 | 53
Cc1ccc(-n2ncc3c(NCc4ccccn4)ncnc32)c(C)c1 | 8 | 5 | -9 | 2* | 2 | -3
COc1ccc(S(=O)(=O)N2C3CCC2CC(NC(=O)NC2CCCCC2)C3)cc1 (stereo unspecified) | -1 | 0 | 3 | 1.1 | -98 | 98*
CCc1nc(SCc2cc(Cl)ccc2OC)n[nH]1 | -2 | 1 | 0 | 2.2* | 3 | -5
COc1cccc(/C=N/NC(=O)CSc2nnc(C)n2-c2ccccc2)c1O | 16 | 4 | -13 | 2.1* | 1 | 2
Cn1c(C(O)c2ccc3c(c2)OCO3)nc2ccccc21 (stereo unspecified) | 12 | 3 | -15 | 1.4 | 0 | 0
O=c1cnnc(SCCc2ccccc2)[nH]1 | -11 | -1 | 11 | 1.1 | -8 | 10
Cn1c(=O)c2[nH]c(CN3CCN(Cc4ccccc4)CC3)nc2n(C)c1=O | 0 | -4 | 2 | 1 | 8 | -6
CCCCNc1c2c3c(cccc3n(C)c1=O)C(=O)c1ccccc1-2 | -8 | 15 | 7 | nt | -2 | 6
Nc1c(C(=O)NCCN2CCOCC2)c2nc3ccccc3nc2n1-c1cccc(F)c1 | nt | nt | nt | 2* | nt | nt
Cc1ccc2c(Cl)cc(Cl)c(OCC(=O)NCc3ccco3)c2n1 | 30* | 12 | -28 | 1.6 | -4 | 4
O=C(Nc1cccc(Cl)c1)C1CCCN(S(=O)(=O)c2cnc[nH]2)C1 (stereo unspecified) | 0 | -1 | -3 | 1.3 | nt | nt
COc1ccc(CNc2ccc3cn[nH]c3c2)c(OC)c1OC | -3 | 3 | 4 | 2* | 2 | -4
CCOC(=O)c1[nH]c(=O)[nH]c1CSc1nc(C)cc(C)n1 | -12 | -1 | 11 | 2.2* | 6 | -4
O=C(CSc1ncnc2nc[nH]c12)N1CCN(c2ccccc2)CC1 | -10 | -5 | 7 | 1.4 | -3 | 2
O=C(NCCCN1CCCC1=O)c1ccc(OCc2ccccc2)cc1 | -16 | 9 | 13 | 2.1* | -6 | 7
SMILES | LYP inh 2 | EphB4 antag | LYP act | PLAP act | sEH activator | sEH inh
c1ccc(CCNc2ncnc3nc[nH]c23)cc1 | -13 | -5 | 8 | 2.2* | 0 | 1
CCOC(=O)Cc1c(C)nc2c(-c3cccc(Br)c3)c[nH]n2c1=O | nt | nt | nt | 1.1 | nt | nt
CC(C)Sc1nc(N2CCOCC2)c2c(c1C#N)CC(C)(C)SC2 | nt | nt | nt | 0.9 | nt | nt
Cc1[nH]c2ccc(-c3nnc(SCC(=O)NCc4ccco4)n3Cc3ccccc3)cc2c1C | -10 | -4 | 6 | 2.1* | 2 | 0
COc1ccc(N(C(=O)c2ccn[nH]2)C(C(=O)NC(C)(C)C)c2ccc(F)cc2)cc1 (stereo unspecified) | 1 | 4 | -1 | 5.3 | 4 | -6
O=C1C(C=NCc2ccccn2)=C(O)c2ccccc21 | -7 | -9 | 4 | 1.6 | -4 | 5
Cc1ccc(Cc2c(C)nc3c(C(=O)O)cnn3c2C)cc1 | -3 | -3 | -1 | nt | 19 | -16
O=c1c(-c2ccnn2-c2cccc(Cl)c2)cnc2n1CCS2 | 9 | -1 | -8 | 0.9 | 5 | -5
CC(C)c1ccc(-c2nnn(Cc3nc4ccccc4s3)n2)cc1 | -3 | -2 | 1 | 0.8 | 5 | -6
COCCN=C1Sc2nc3ccc(C)cc3cc2CN1Cc1ccco1 | -1 | 5 | -2 | 2* | -2 | 2
Fc1ccccc1CSc1nc2ccccc2[nH]1 | 4 | 0 | -4 | 1 | 0 | -1
O=C(CSc1nnc(-c2cccs2)n1-c1cccc(Cl)c1)c1cccc2c1OCCO2 | 25* | 9 | -24 | 1.2 | 2 | -4
COc1cc(C2c3c(-c4cc(C)cc(C)c4O)n[nH]c3C(=O)N2CCCO)cc(OC)c1OC (stereo unspecified) | 2 | 4 | -3 | 2.1* | 16 | -14
COCc1nnc(NC(=O)CC(c2ccccc2)c2ccccc2)s1 | 8 | 17* | -6 | 1 | -12 | 12
CCN(CC(=O)Nc1ccc(N2CCOCC2)cc1)Cc1nc2ccccc2c(=O)[nH]1 | 4 | 4 | -2 | 2.1* | -4 | 5
Cn1c(SCC(=O)Nc2nc3ccccc3s2)nnc1-c1ccccc1 | 14 | 6 | -12 | 0.9 | -4 | 6
Cc1ccc(-n2[nH]c(C)c(C=Nc3ccc(C)cn3)c2=O)cc1 | nt | nt | nt | 1.4 | nt | nt
CC(C)(C)c1cc(Br)ccc1OCC(=O)Nc1ncn[nH]1 | -6 | 2 | 5 | 1.1 | -10 | 10
O=c1oc2ccccc2c(O)c1C=NCc1ccccn1 | -5 | 6 | 8 | 2.1* | 21 | -23
Cc1ccc(N=Cc2c(O)n(-c3cc(Cl)ccc3N3CCOCC3)c(=O)c3ccccc23)cc1C | -19 | -4 | 20 | 1.5 | 12 | -14
O=C(Nc1ccc(Cl)c(Cl)c1)N(CCCN1CCOCC1)Cc1cccs1 | -5 | 1 | 2 | 1.5 | 5 | -6
CC(=O)Nc1nc(SCc2ccc(Cl)cc2Cl)n[nH]1 | -2 | 0 | 5 | 1 | -5 | 5
OCCNc1ncnc2c1c(-c1ccccc1)c(-c1ccccc1)n2Cc1ccco1 | -2 | 6 | 2 | 2* | -11 | 9
